This excerpt belongs to a sample that is enriched for hits.
Pf Dd2 inh – Plasmodium falciparum Dd2 growth inhibition. 120,000 tested, 4.3% active. P. falciparum Dd2 growth, SYBR Green, 72 h. Potency, µM (doses to about 28.9 µM), usual class: inhibitors; active = well fitted inhibition curve with a large enough effect; note: nearly all actives have a fitted effect of over 65% in size
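Infected erythrocytes (Dd2, 0.3% parasitemia, 2.5% hematocrit final) are added to compound in RPMI-1640/Albumax II medium, grown 72 h at 37C in low oxygen, then lysed with saponin/Triton-X containing SYBR Green and read by fluorescence.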
Of the large screens only hits and unclear results are named; the others gave an inactive call.

O=C(Nc1ccc(-c2nnc3n2CCCC3)cc1)Nc1ccccc1Br	none
CC(=O)N1[C@H]2CC[C@@H]1c1cnc(-c3ccccc3)nc1C2	none
CCNC(=O)CC1COCCN1C(=O)c1csc(-c2cccs2)n1 (stereo not drawn)	none
CC(=O)Nc1ccccc1-c1nc2ccccc2n(C(C)C(=O)c2ccc(C)c(C)c2)c1=O (stereo not drawn)	none
O=C(c1ccc(F)cc1)N1CCC(n2cc(-c3nc(C4CC4)no3)nn2)C1 (stereo not drawn)	none
O=C(CSc1nc2ccccc2n1Cc1ccccc1F)NCc1ccccc1	none
COc1ccc(Cl)cc1C(=O)N1CCCN(c2cc(-c3ccc(F)cc3)[nH]n2)CC1	none
COc1cccc(NS(=O)(=O)c2ccc3[nH]c4c(c3c2)CCCCCC4)c1	none
COc1ccccc1CNC(=O)c1ccc2c(c1)N(Cc1ccc(C)cc1)CCS2	Pf Dd2 inh 10µM
Cc1ccc(Nc2ncc(C(=O)N3CCN(c4cccc(Cl)c4)CC3)c3ccccc23)cc1Cl	none
Cc1ccccc1Cn1c(SCc2ccc(C(=O)NCc3cccs3)cc2)nc2ccncc21	Pf Dd2 inh 10µM
Cc1cc(C)cc(-n2c(-c3ccccc3)c(C)n3c4c(=O)n(C)c(=O)n(C)c4nc23)c1	none
CC(C)(C)OC(=O)N1CCC(c2c(C(=O)Nc3ccc4c(c3)OCCO4)cnn2-c2ccc(F)cc2F)CC1	Pf Dd2 inh 4µM
COc1ccccc1-c1nnc([C@H]2CCN(Cc3ccccc3O)C2)o1	none
O=C(c1cc(F)cc(F)c1)N1CCC(Cc2nc(-c3ccccc3)no2)CC1	none
C[C@@H]1CN(c2ccc3nnc(-c4ccccn4)n3n2)C[C@H](C)O1	none
CCC(C(=O)N1CCC(C(=O)N2CCCC2)CC1)n1cccn1 (stereo not drawn)	none
C=CCO[C@@H]1CCN2C(=O)c3cc(-c4ccc(OC)cc4)ccc3NC(=O)[C@H]12	none
CC1=C[C@@H](CNC(=O)CC(C)(C)CC(=O)O)[C@H](C(C)C)C[C@H]1Cc1nc2ccc(C)cc2[nH]1	Pf Dd2 inh 8.91µM
CCOc1ccc(CCNC(=O)c2nn(-c3ccc(OC)c(Cl)c3)c(=O)c3c2c2ccccc2n3C)cc1OCC	Pf Dd2 inh 2.8µM
Cn1c(C(=O)NCCc2cnc[nH]2)nc2nc(-c3ccccc3)c(Cl)cc21	none
COc1cccc(-c2ccc3c(N)c(C(=O)Nc4ccccc4C)sc3n2)c1	none
O=C(NCCc1ccccn1)c1ccc(OC2CCNCC2)nc1	none
CCCNC(=O)C1c2ccccc2C(=O)N(CCOC)C12CCCCC2 (stereo not drawn)	none
CC(C)C1CN2CCCC2CN1 (stereo not drawn)	none
Cc1ccc(-n2nc(C)c([C@@H]3C=C[C@@H](NCc4ccc(F)cc4)C3)c2C)cc1Cl	Pf Dd2 inh 3.55µM
COc1ccc(CN2CC3(CCN(C(=O)Nc4ccc(OC)cc4OC)CC3)C2=O)cc1	none
COc1ccc(CC(=O)Nc2ccc([C@H]3OCC(=O)N(Cc4ccncc4)[C@@H]3CO)cc2)cc1	none
CCOC(=O)c1ccc(NC(=O)c2cn(-c3ccccc3)nc2-c2ccc(C)cc2)cc1	none
COCCCN1CC2(CCN(C(=O)CCCc3cccs3)CC2)CC1=O	none
COc1cc(CN2CCCC(COc3ccccc3C(=O)N3CCCC3)C2)ccc1O (stereo not drawn)	none
C1=CC[C@H]2CN(c3nccc(-c4ccccn4)n3)C[C@H]2C1	none
CC(=O)N1CCCC2(Cc3ccccc3CN2S(=O)(=O)c2ccccc2)C1 (stereo not drawn)	none
CCc1nc(-c2c3n(c(=O)n(Cc4ccc(Cl)cc4)c2=O)CCCC3)no1	none
COC[C@]1(O)CCN(C(=O)c2sc(OC)nc2C)CC1(C)C	none
C[C@@H](NC(=O)c1cccnc1)c1onc(-c2cccnc2)c1C(=O)O	none
O=C(CN1CCCCCC1)NCC1Cn2cccc2C(=O)N1Cc1ccccc1 (stereo not drawn)	Pf Dd2 inh 4µM
O=C(Cn1c(-c2cccs2)cc2ccccc21)NCCCN1CCN(c2ccc(F)cc2)CC1	Pf Dd2 inh 10µM
COC(=O)c1ccc2nc(C[C@@H]3C[C@@H](C(C)C)[C@H](CNC(=O)CCCC(=O)O)C=C3C)[nH]c2c1	none
O=C(NCc1ccc2c(c1)OCO2)c1ccc2c(c1)N(Cc1cccc(Cl)c1)C(=O)c1ccccc1S2	Pf Dd2 inh 10µM
Cn1nccc1C(=O)N1CC(c2nc(CCOCC3CCCC3)no2)C1	none
CCOc1ccc(S(=O)(=O)N(CC(=O)NCc2ccccc2OC)c2ccccc2)cc1	none
CCn1cc(-c2nc3cc(S(=O)(=O)N4CCCC4)ccc3n2C)c(C)n1	none
COc1ccccc1N1CCN(C(=O)Cn2c(C)cc3nc4n(c(=O)c32)CCCCC4)CC1	none
CCOc1ccccc1NC(=O)c1c(NC(=O)C(C)Oc2ccc(Cl)cc2)sc2c1CCCCC2 (stereo not drawn)	Pf Dd2 inh 10µM
CCN1CCC(N2CCCC(C(=O)NCc3ccccc3)CCNC(=O)CC2)CC1 (stereo not drawn)	none
O=C(NCCc1ccccc1)c1ccc2c(c1)N(Cc1ccc(F)cc1)C(=O)c1ccccc1S2	none
O=C(N[C@@H]1CN(C(=O)Nc2cccc(C(F)(F)F)c2)CCC[C@H]1O)c1ccc(OCc2ccccc2)cc1	Pf Dd2 inh 7.1µM
Cc1nc(-c2ccc(OC3CCN(C(=O)NC4CCCCC4)C3)cc2)no1 (stereo not drawn)	none
O=C(CC[C@H]1NC(=O)c2ccccc2NC1=O)Nc1nc(-c2ccncc2)cs1	none
